The text below walks through data of PubChem BioAssay (NCI).

Among the test systems are DU-145 prostate; K-562 leukemia; MALME-3M melanoma; MDA-MB-231 breast; RXF 393 renal; SF-268 CNS; SF-295 CNS; SF-539 CNS; UACC-257 melanoma; M14 melanoma.
What all share (assay): NCI-60 one-dose screen, 48 h (100 = growth as untreated, 0 = no growth, -100 = all killed)
Settings in all cases: 10 µM

Molecules are shown by their SMILES. This is part of a sample that, as a whole, favours compounds with a hit. Of some 83,000 tested, about 20% had one in any assay.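 Interpretation: 100, growth as untreated; towards 0, rising growth inhibition; 0, no net growth; 0 to -100, cell death. Compounds scoring below 10 were considered active.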 A number with no mark means an inactive call. Active and inactive are the calls of the source.

In the case of `CCCCC/C=N/Nc1nc(C)cc(=O)[nH]1`, the growth in the assay with DU-145 prostate is 114%; with K-562 leukemia, 105%; with MALME-3M melanoma, 103%; with MDA-MB-231 breast, 95.2%; in the assay on RXF 393 renal it was 105%; in the assay on SF-268 CNS it was 107%. Moreover, the growth with SF-295 CNS was 88.8%; in the assay on SF-539 CNS, 108%; in the assay on UACC-257 melanoma, 93.1%; with M14 melanoma it was 106%.
Consider `COc1ccc(C2(O)CCCCC2)cc1`, for which the growth with DU-145 prostate was 112%; in the assay on K-562 leukemia, 111%; in the assay with MALME-3M melanoma, 105%; with MDA-MB-231 breast, 97%; with RXF 393 renal, 103%; with SF-268 CNS, 105%. Also, the growth with SF-295 CNS was 105%; in the assay with SF-539 CNS, 109%; in the assay on UACC-257 melanoma, 99.1%; with M14 melanoma, 101%.
As for `CCCCCCCCCCC(C)Br` (stereo not given), the growth was 113% with DU-145 prostate; 93.2% in the assay on K-562 leukemia; 104% in the assay with MALME-3M melanoma; 113% in the assay on MDA-MB-231 breast; 103% in the assay with RXF 393 renal; 113% in the assay with SF-268 CNS. Moreover, the growth in the assay on SF-295 CNS was 94.9%; in the assay with SF-539 CNS, 110%; in the assay with UACC-257 melanoma, 101%; with M14 melanoma, 112%.
For the compound `O=C1C=C(O)C(=O)C=C1O`, the growth in the assay on DU-145 prostate was 119%; with K-562 leukemia it was 103%; in the assay with MALME-3M melanoma, 144%; in the assay on MDA-MB-231 breast it was 104%; in the assay with RXF 393 renal it was 150%; with SF-268 CNS, 101%. Besides, the growth was 115% with SF-295 CNS, 98.7% with SF-539 CNS, 107% in the assay with UACC-257 melanoma and 104% in the assay with M14 melanoma.
Regarding `CC1(C(=O)O)NC(C(=O)O)Cc2c1[nH]c1ccccc21` (stereo not given), the growth with DU-145 prostate was 110%; with K-562 leukemia it was 96.9%; in the assay on MALME-3M melanoma it was 90.5%; in the assay on MDA-MB-231 breast it was 104%; in the assay on RXF 393 renal, 110%; in the assay on SF-268 CNS, 113%. Moreover, the growth in the assay with SF-295 CNS was 90.2%; with SF-539 CNS, 105%; with UACC-257 melanoma, 87.6%; in the assay on M14 melanoma it was 96.7%.
Consider `O=C(O)c1cccc([N+](=O)[O-])c1`, for which the growth was 104% in the assay with DU-145 prostate; 96% in the assay on K-562 leukemia; 105% in the assay with MALME-3M melanoma; 102% with MDA-MB-231 breast; 117% in the assay on RXF 393 renal; 100% in the assay on SF-268 CNS. Further, the growth in the assay on SF-295 CNS was 94.9%; with SF-539 CNS, 103%; in the assay with UACC-257 melanoma, 107%; in the assay with M14 melanoma, 104%.
Turning to `NC(=S)N/N=C/c1ccc(N)cc1`, the growth in the assay with DU-145 prostate is 108%; in the assay with K-562 leukemia, 98.7%; in the assay on MALME-3M melanoma it was 104%; in the assay with MDA-MB-231 breast it was 97%; in the assay on RXF 393 renal, 107%; in the assay on SF-268 CNS, 97.1%. Also, the growth in the assay with SF-295 CNS was 102%; in the assay with SF-539 CNS, 103%; in the assay with UACC-257 melanoma, 82.9%; in the assay with M14 melanoma it was 98.4%.
Consider `Oc1ccc(O)cc1`, for which the growth in the assay on DU-145 prostate was 105%; in the assay on K-562 leukemia, 98.1%; with MALME-3M melanoma, 102%; in the assay with MDA-MB-231 breast, 109%; with RXF 393 renal it was 135%; in the assay on SF-268 CNS it was 106%. The growth in the assay with SF-295 CNS is 114%; with SF-539 CNS, 90.1%; in the assay with UACC-257 melanoma it was 97.8%; in the assay with M14 melanoma, 108%.
Consider `c1ccc2c(c1)Sc1ccccc1S2`, for which the growth is 108% in the assay on DU-145 prostate; 103% in the assay with K-562 leukemia; 101% in the assay with MALME-3M melanoma; 94.1% in the assay on MDA-MB-231 breast; 99.5% with RXF 393 renal; 109% in the assay with SF-268 CNS. For the same compound, the growth with SF-295 CNS was 101%; in the assay with SF-539 CNS, 106%; in the assay with UACC-257 melanoma, 99.9%; with M14 melanoma, 103%.
In the case of `Cn1cnc2nc(Cl)nc(Cl)c21`, the growth in the assay with DU-145 prostate is -24% (active); in the assay on K-562 leukemia it was 25.5%; with MALME-3M melanoma, 55.6%; with MDA-MB-231 breast it was 20.9%; with RXF 393 renal, 30.6%; in the assay with SF-268 CNS, 22.1%. The growth was 16.3% with SF-295 CNS, 2.85% (active) with SF-539 CNS, 60% with UACC-257 melanoma and -15.6% (active) in the assay on M14 melanoma.
`Cc1ccc(/C(C#N)=C/c2ccc3c(c2)OCO3)cc1`: the growth in the assay with DU-145 prostate is 98.1%; in the assay on K-562 leukemia, 32.4%; in the assay on MALME-3M melanoma, 84.3%; in the assay on MDA-MB-231 breast, 73.3%; in the assay on RXF 393 renal, 75.3%; in the assay on SF-268 CNS, 87.7%. The growth in the assay on SF-295 CNS was 110%; with SF-539 CNS, 91.1%; in the assay with UACC-257 melanoma, 87.1%; in the assay on M14 melanoma it was 75.2%.
Regarding `NC(=O)N/N=C\c1ccco1`, the growth in the assay on DU-145 prostate is 131%; with K-562 leukemia, 100%; in the assay on MALME-3M melanoma it was 114%; in the assay on MDA-MB-231 breast it was 110%; with RXF 393 renal, 109%; in the assay with SF-268 CNS, 112%. Besides, the growth was 132% in the assay on SF-295 CNS, 109% with SF-539 CNS, 85.1% in the assay on UACC-257 melanoma and 104% in the assay with M14 melanoma.
Regarding `O=[N+]([O-])c1ccc(S(=O)(=O)NN=C2CCCCC2)cc1`, the growth in the assay on DU-145 prostate was 121%; with K-562 leukemia it was 111%; in the assay with MALME-3M melanoma it was 101%; in the assay on MDA-MB-231 breast it was 108%; in the assay on RXF 393 renal, 117%; in the assay with SF-268 CNS, 116%. For the same compound, the growth is 97.8% in the assay on SF-295 CNS, 109% with SF-539 CNS, 95.6% in the assay on UACC-257 melanoma and 106% in the assay with M14 melanoma.
